Screening data: PubChem, Broad Institute
Only a sample is shown.
aSyn UTR act: Activators working through SNCA 5'UTR binding (MLPCN). alpha-synuclein 5'UTR reporter, activators screen. 300,000 tested, 7.1% active. AID 1814. activity score, % (tested at 7.5 µM), hits read low; in the data active = activity score below about -60%
Each line names hits and unclear results; the compound was inactive in the other large screens.

CCn1c(O)c(C=NC2CCCC(C)C2C)sc1=S (centres undefined)	aSyn UTR act -133.3
CCOc1ccc(-n2nc3ccc(NC(=O)c4ccc5c(c4)OCCO5)cc3n2)cc1	none
Cc1cc(NC(=O)/C=C/c2ccccc2Cl)no1	aSyn UTR act -249
O=C(c1cc(-c2ccc(Cl)cc2Cl)on1)N1CCCCCC1	aSyn UTR act -71.5
O=C(N/N=C/c1ccc(Cl)cc1)C1CC12CCC2 (centres undefined)	aSyn UTR act -110
N/N=C(/Cc1nc2ccccc2[nH]1)c1ccc([N+](=O)[O-])cc1	aSyn UTR act -75
O=C(O)CC1=C(Nc2ccccc2)C(=O)N(c2ccccc2)C1c1ccc(F)cc1 (centres undefined)	aSyn UTR act -83
O=C1COc2ccc(C(=O)/C=C/c3ccccc3)cc2N1	aSyn UTR act -113.5
NC(=O)N/N=C/c1ccc(OCc2cccc(Cl)c2)cc1	aSyn UTR act -72.8
Cc1cc2nc(-c3cccc(NC(=O)c4ccc(Br)o4)c3)oc2cc1C	aSyn UTR act -77
Cc1ccc(-c2csc(NC(CO)c3nc4ccccc4n3CCOCCO)n2)cc1 (centres undefined)	aSyn UTR act -71
Cc1ccc(NC(=O)c2cccc3ccccc23)cc1	aSyn UTR act -91
Cn1c(CSc2ccccc2)c(C#N)c2ccccc21	aSyn UTR act -131
COc1cc(C2CC(=O)Nc3n[nH]c(-c4ccccc4)c32)cc(OC)c1OC (centres undefined)	aSyn UTR act -120.0
COc1cc(NC(=O)COc2ccccc2C)ccc1NC(=O)c1ccco1	aSyn UTR act -68
O=C(/C=C/c1ccccc1)c1ccccc1	aSyn UTR act -105
Cc1cccc(-n2ncc3c(NCc4cccs4)ncnc32)c1	aSyn UTR act -112
O=C(CSc1nnc(-c2ccccn2)o1)Nc1ccc(F)cc1	aSyn UTR act -93.8
CCC(=O)N1CCN(c2nc3ccc(Br)cc3s2)CC1	aSyn UTR act -117
Cc1ccc(/C=C2\SC(=S)N(CCC(=O)N3CCOCC3)C2=O)cc1	aSyn UTR act -63.8
Cc1ccccc1NC(=O)c1ccc2ccccc2c1	aSyn UTR act -149.7
O=Cc1cc(N=Nc2ccccc2Cl)ccc1O	aSyn UTR act -111
COc1ccc(NC(=S)Nc2ccc3nccnc3c2)cc1	aSyn UTR act -227.3
O=C(/C=C/c1ccco1)Nc1nnc(-c2ccco2)s1	aSyn UTR act -117.5
Cc1nc2ccccc2n1-c1nc(-c2ccco2)cc(C(F)(F)F)n1	none
COc1ccc(-c2noc(-c3ccoc3C)n2)cc1OC	aSyn UTR act -132
Brc1ccc(-c2nc(-c3ccncc3)no2)cc1	aSyn UTR act -184.2
Cc1cccc(/C(N)=N/OC(=O)c2ccc3c(c2)OCO3)c1	aSyn UTR act -115.9
CSc1ccc(-c2sc(Nc3ccccc3)n[n+]2-c2ccccc2)cc1	aSyn UTR act -98
COc1cccc(NC(=O)CSc2ccccn2)c1	aSyn UTR act -144
CCN1C/C(=C/c2ccc(N3CCOCC3)cc2)C(=O)/C(=C/c2ccc(N3CCOCC3)cc2)C1	aSyn UTR act -412
O=C(/C=C/c1ccc(OCCCF)cc1)N1CCOCC1	aSyn UTR act -69.9
COc1ccc(-c2cc(=NC(CC(C)C)C(=O)O)c3cc(C)ccc3o2)cc1 (centres undefined)	aSyn UTR act -152.9
Cc1ccc(-n2sc3ccccc3c2=O)cc1	aSyn UTR act -121.2
O=c1c2c3c(sc2nc2n1CCCCC2)C(O)CCC3 (centres undefined)	aSyn UTR act -85
COc1ccc2c(C(=O)CN3CCC(C)CC3)c[nH]c2c1	aSyn UTR act -76.0
O=C1CCCc2c1[nH]c1ccc(Cl)cc21	none
Cc1cc(-c2cccc([N+](=O)[O-])c2)nc2ccc3ccccc3c12	aSyn UTR act -108
COc1ccc2c(c1OC)C(=O)N1c3ccccc3COC21 (centres undefined)	aSyn UTR act -140
c1ccc(-n2ncc3c(NCc4cccs4)ncnc32)cc1	aSyn UTR act -162
CSc1ccccc1NC(=O)c1cc2ncc(Br)cn2n1	aSyn UTR act -182
CCCn1nnnc1SCC(=O)c1ccc2c(c1)OCCO2	aSyn UTR act -82.6
O=C(Nc1nc2ccccc2[nH]1)c1cccs1	aSyn UTR act -91.5
C(=N\Nc1ncnc2nc[nH]c12)/c1cccs1	aSyn UTR act -69
CC(=O)c1c(C)[nH]c(C(=O)Nc2cccc(S(=O)(=O)N(C)C)c2)c1C	aSyn UTR act -153
N#C/C(=N\Nc1ccc(Br)cc1)C(=N)N1CCOCC1	aSyn UTR act -122.7
Cc1cc(N/N=C/c2ccc(O)c(C)c2O)nc(-c2ccccc2O)n1	none
CC1(C)SC(=S)N(NC(=O)Nc2cccc3ccccc23)C1N(O)C(=O)Nc1ccccc1 (centres undefined)	aSyn UTR act -88
CCn1nccc1C(=O)Nc1ccc(Cl)cn1	aSyn UTR act -96
COc1ccc(Nc2cc(Nc3cccc(OC)c3)ncn2)cc1	aSyn UTR act -80
Cc1cc(NC(=O)c2cnn3cccnc23)no1	aSyn UTR act -83
O=C(Nc1ccccc1)OCC1CCCO1 (centres undefined)	aSyn UTR act -84
COC(=O)c1[nH]c2ccc(F)cc2c1NS(=O)(=O)c1ccc(OC)cc1	none
CC(=O)Nc1ccc2nc(-c3ccco3)[nH]c2c1	aSyn UTR act -72.9
CSc1ccc(-c2sc(Nc3cccc4ccccc34)n[n+]2-c2ccccc2)cc1	aSyn UTR act -143
